Source: PubChem BioAssay (NCI)
About 83,000 compounds went through this panel and 20% of them were active in at least one assay; those are over-represented in the sample as a whole.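 Activity criterion: percent growth below 10, measured after cells in 96-well plates were exposed to a single compound concentration for 48 hours.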 Values without a mark were called inactive. Activity calls are given as the source filed them.

Legend:
Assay in all cases: NCI-60 one-dose screen, 48 h (100 = growth as untreated, 0 = no growth, -100 = all killed)
Conditions in all cases: 10 µM unless noted
[1] = test system: SK-MEL-2 melanoma
[2] = test system: EKVX NSCLC
[3] = test system: SN12C renal
[4] = test system: UO-31 renal
[5] = test system: TK-10 renal
[6] = test system: ACHN renal
[7] = test system: CAKI-1 renal
[8] = test system: A498 renal
[9] = test system: CCRF-CEM leukemia
[10] = test system: MOLT-4 leukemia

Row | SMILES | growth [1] | growth [2] | growth [3] | growth [4] | growth [5] | growth [6] | growth [7] | growth [8] | growth [9] | growth [10]
1 | O=C(O)c1cn(C2CC2)c2cc(N3CCN(Cc4ccc5ccccc5c4O)CC3)c(F)cc2c1=O | 76.3% | 66.7% | 32.5% | 42.2% | 67.7% | 59% | 15.2% | -7.61% (active) | 68.2% | 39%
2 | Cc1ccc2c(n1)C(=O)C(Br)=C(CC(C)C)C2=O | 110% | 104% | 98.8% | 87.2% | 115% | 68.6% | 92.7% | 106% | 24.2% | 19.5%
3 | CCN(C)S(=O)(=O)Nc1cccc(Nc2ncnc3cc(NC(=O)CCl)ccc23)c1Cl | 17.7% | 18.4% | -27.9% (active) | -87.4% (active) | 1.2% (active) | -67.8% (active) | -15.4% (active) | 81.7% | 5.63% (active) | 5.41% (active)
4 | Cn1ccnc1C(=O)/C=C/c1ccc(C(=O)Nc2ccc(Cl)cc2)cc1 | 82.4% | 8.52% (active) | 0.398% (active) | -74.7% (active) | 16.9% | -39.9% (active) | -2.07% (active) | 19.5% | 8.42% (active) | 5.13% (active)
5 | CN(/C(N)=N/N=C/c1c2ccccc2cc2ccccc12)C1CCCCC1 | 85.8% | 50.5% | 54.7% | 33.5% | 59.3% | 52.7% | 46.5% | 50.3% | 29.1% | 14.2%
6 | C=C(C)[C@@H]1CC[C@]2(CO)CC[C@]3(C)[C@H](CC[C@@H]4[C@@]5(C)CC[C@H](NCO)C(C)(C)[C@@H]5CC[C@]43C)[C@@H]12 | -60.9% (active) | 8.09% (active) | -92.4% (active) | -99.2% (active) | -64.8% (active) | -99.2% (active) | -96.9% (active) | 79% | -9.15% (active) | -26.7% (active)
7 | COc1ccc(C2=Nc3c(N)nc(N)nc3NC(c3cccc(Nc4ccnc5cc(C(F)(F)F)ccc45)c3)C2)cc1 (stereo not given) | 75.5% | 72.3% | 75.7% | 70% | 108% | 96.4% | 60.7% | 84.7% | 53.9% | 24.3%
8 | O=C(N/N=C/c1c(Cl)cccc1Cl)c1cccnc1Nc1cccc(C(F)(F)F)c1 | -6.91% (active) | 17.6% | 42.6% | 29.8% | 35.6% | 29.6% | 60.1% | 65.6% | 18.9% | 31.7%
9 | c1ccc([P+](c2ccccc2)(c2ccccc2)c2ccc3c4ccc([P+](c5ccccc5)(c5ccccc5)c5ccccc5)c5cccc(c6cccc2c63)c54)cc1 | 18.6% | 12.8% | 10.5% | 39.4% | 52.2% | 41.3% | 40.3% | -11.3% (active) | 26.5% | 23.2%
10 | COc1cc2nc3cc([N+](=O)[O-])ccc3c(NCCNCC(C)O)c2cc1OC (stereo not given) | -29.6% (active) | 9.5% (active) | -16.2% (active) | 28.6% | 14.3% | 2.74% (active) | 18.6% | -34% (active) | -6.35% (active) | -0.334% (active)
11 | CNc1nnc2n(-c3ccccc3)c(=O)c3cnn(-c4ccccc4)c3n12 | 82% | 90.4% | 104% | 81.3% | 79.9% | 88.8% | 81% | 71.7% | 85.8% | 72.2%
12 | Nc1ncnc2c1N=C(c1ccc(Br)cc1)CC(c1cccc(Nc3ccnc4cc(C(F)(F)F)ccc34)c1)N2 (stereo not given) | 68.5% | 44.4% | 70.6% | 47.2% | 102% | 80% | 56.2% | 63% | 34.3% | 16.8%
13 | CN(c1cc2ncc(=O)[nH]c2cc1NC(N)=NCc1ccc(Cl)cc1)C1CCCCC1 | 92.7% | 82.6% | 67.9% | 91% | 85.2% | 98.3% | 98.5% | 80.5% | 21.9% | 35.5%
